# Laboratory results reported in PubChem BioAssay (NCATS).
# Values without a mark were called inactive. Results filed as inconclusive are left out. The source made the active and inactive calls. Unless noted, the call rests on the fitted dose curve; in most records, active means well fitted curve in either direction with a large enough effect (not every such curve was filed as active); inconclusive means small, poorly fitted or top-dose-only effect, or another doubt; inactive means flat fitted curve, though single readings scatter.
# Legend:
# [1] = biological target: Lysosomal acid glucosylceramidase (Homo sapiens) (UniProt P04062); experiment: Glucocerebrosidase-p2 (AID 348; in the data active means potency below about 10 µM; further: potency means the concentration at half of the fitted maximal effect); conditions: purified GBA, blue fluorogenic substrate, 40 min
# In short: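 Normal human glucocerebrosidase (0.2 nM) with blue fluorogenic substrate (80 uM final) in citrate/phosphate pH 5.9 with 10mM sodium taurocholate, 0.01% tween-20; 40 min RT, NaOH/glycine stop; fluorescence Ex 365/Em 440; AC50 from a titration from 0.6 nM upwards.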
# [2] = AP1 Signaling Pathway (AID 357); conditions: ME-180 AP-1-bla reporter, EGF-induced, beta-lactamase ratio, 5 h; at 7.69 µM (top of the series) unless noted;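 further: ME-180 reporter cells stimulated with EGF at its EC50 level; on the % scale 0 is the no-effect control and ±100 the full control effect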
# In short: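 Beta-lactamase reporter under AP-1 response element, ME-180 background. Stimulus: EC50 EGF. Compound exposure 5 h, 37 °C. Detection: CCF4, 2.5 h RT, 460/530 nm. Values: AC50 from titration.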
# [3] = biological target: Cytochrome P450 1A2 (Homo sapiens) (UniProt P05177); experiment: p450-cyp1a2 (AID 410; calls by dose curve; further: potency means the concentration at half of the fitted maximal effect;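 on activity change, negative = inhibition: -100% = full effect of reference inhibitor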); conditions: recombinant CYP1A2, luciferin-ME demethylation, luminescence; series mostly up to 11.4 µM
# In short: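 20nM CYP1A2, 100uM Luciferin-ME (=Km), 100mM KPO4; cpd 10 min RT; +NADPH regen, 60 min RT; stop/detect 20 min; luminescence. Normalized to furafylline 57 uM = full inhibition.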
# [4] = NFAT Signaling Pathway (AID 444); conditions: Jurkat NFAT-bla M1, carbachol, beta-lactamase ratio, 5 h; at 7.69 µM (top of the series) unless noted;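 further: carbachol stimulus at about its EC50 of 1 µM final; on the % scale 0 is the no-effect control and ±100 the full control effect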
# In short: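 Jurkat cells carrying an NFAT-driven β-lactamase reporter and co-transfected muscarinic M1 receptor were treated with compound plus carbachol (1 uM final, an EC50 level) for 5 h at 37 °C. CCF4 loading followed for 1 h at RT; 460/530 nm ratio gave %activity.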
# [5] = Stat Signaling Pathway (AID 446); conditions: ME-180 SIE beta-lactamase reporter, IL-6 stimulated, 5 h; at 7.69 µM (top of the series) unless noted;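 further: ME-180 cervical cancer cells given 40 pM IL-6 alongside compound; SIE-controlled beta-lactamase reporter measured as 460/530 nm FRET emission ratio; on the % scale 0 is the no-effect control and ±100 the full control effect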
# In short: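 Normalization used AC90 stimulation (300 pM IL-6) and AC90 inhibition (125 nM pan-JAK inhibitor at 40 pM IL-6). The underlying signal is SIE-driven beta-lactamase in ME-180 cells after 5 h IL-6 exposure with compound.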
# [6] = biological target: Glucocorticoid receptor (Homo sapiens) (UniProt P04150); experiment: GR-GFP Redistribution (AID 450;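 active means compounds whose dose series gives a full or clear partial fitted curve of increased nuclear translocation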; further: potency means the concentration at half of the fitted maximal effect); conditions: U2OS GR-GFP nuclear translocation, laser cytometry, 2 h
# [7] = biological target: Glucocorticoid receptor (Homo sapiens) (UniProt P04150); experiment: GR-EFC Redistribution (AID 451; calls by dose curve; further: potency means the concentration at half of the fitted maximal effect); conditions: CHO-K1 GR-EFC translocation, beta-gal luminescence, 2 h
# In short: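 CHO-K1 cells stably expressing nuclear-localized β-gal enzyme acceptor and GR fused C-terminally to the enzyme donor fragment; ligand-driven nuclear translocation restores β-gal by complementation. Compounds titrated up to 46 uM final, 2 h at 37 °C; luminescence read.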
# [8] = biological target: Mitogen-activated protein kinase 10 (Mus musculus) (UniProt Q61831); experiment: JNK3 AlphaScreen Assay (AID 530); conditions: JNK3 lysate, c-Jun phosphorylation; series mostly up to 57.1 µM;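 further: kinase came from lysate of stimulated human HepG2 cells; signal reports phosphorylation of biotinylated GST-cJun 1-79 at Ser73 with 10 µM ATP; on the % scale 0 is the no-effect control and ±100 the full control effect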
# In short: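 Biotinylated GST-cJun(1-79) served as substrate for JNK3 in HepG2 lysates stimulated with IL-1beta and TNF-alpha. ATP was 10 uM final, pH 7.6. Ser73 phosphorylation was quantified by AlphaScreen (680 nm excitation).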
# [9] = biological target: 3',5'-cyclic-AMP phosphodiesterase 4B (Homo sapiens) (UniProt Q07343); experiment: qHTS Assay for Inhibitors of PDE-IV (AID 607; active means well fitted activation curve with a large enough effect in the main read-out, with a control signal flat, not every such curve was filed as active; further: % of control where 0% means no effect); conditions: HEK293 ACTOne CNG channel cells, membrane potential fluorescence; series mostly up to 22.9 µM
# In short: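 HEK293 ACTOne cells with CNG channel (1000/well), endogenous PDE4; membrane potential dye, compounds up to 22.9 uM final. Fluorescence Ex 535/Em 590; RO 20-1724 (100 uM final) as reference.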
# [10] = biological target: Cytochrome P450 3A4 (Homo sapiens) (UniProt P08684); experiment: qHTS Assay for Inhibitors and Substrates of Cytochrome P450 3A4 (AID 884; active means well fitted curve in the direction sought with a large enough effect; an effect the other way counts as inactive or inconclusive; further: on the % scale 0 is the no-effect control and ±100 the full control effect; nearly all actives have a fitted effect of over 50% in size); conditions: recombinant CYP3A4, Luciferin-PPXE luminescence; series mostly up to 57.1 µM
# In short: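 Luminescent readout of luciferin produced by CYP3A4 (20 nM) dealkylation of Luciferin-PPXE, 25 uM (its KM). NADPH-driven reaction ran 60 min at RT after 10 min compound preincubation; data scaled to 57 uM ketoconazole as 100% inhibition.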
# [11] = biological target: Cytochrome P450 3A4 (Homo sapiens) (UniProt P08684); experiment: qHTS Assay for Activators of Cytochrome P450 3A4 (AID 885; active means well fitted curve in the direction sought with a large enough effect; an effect the other way counts as inactive or inconclusive; further: nearly all actives have a fitted effect of over 65% in size; further: potency means the concentration at half of the fitted maximal effect); conditions: recombinant CYP3A4, Luciferin-PPXE luminescence, 60 min; series mostly up to 57.1 µM
# In short: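 Human CYP3A4 dealkylates Luciferin-PPXE to luciferin, which luciferase detection converts to light. Substrate was at its KM (25uM), buffer 200mM KPO4, reaction 60 min at RT.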
# [12] = biological target: Cytochrome P450 2C19 (Homo sapiens) (UniProt P33261); experiment: qHTS Assay for Inhibitors and Substrates of Cytochrome P450 2C19 (AID 899; active means well fitted curve in the direction sought with a large enough effect; an effect the other way counts as inactive or inconclusive; further: nearly all actives have a fitted effect of over 60% in size; further: potency means the concentration at half of the fitted maximal effect); conditions: recombinant CYP2C19, luciferin-H EGE luminescence; series mostly up to 11.4 µM
# In short: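 Human CYP2C19 (5nM) with Luciferin-H EGE at 10uM (its KM) in 50mM KPO4 was preincubated with compound for 10 min at 37C. NADPH regeneration started a 60 min 37C reaction. Luciferin was read by luminescence, normalized to 57uM ketoconazole.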
# [13] = qHTS Assay for Identification of Small Molecule Agonists for Hypoxia Response Element Signaling Pathway (AID 914; active means well fitted activation curve with a large enough effect in the signal ratio, with a control signal flat, not every such curve was filed as active; the % refers to the signal ratio; further: % of control where 0% means no effect); conditions: ME-180 (cervical carcinoma) HRE-bla reporter, beta-lactamase ratio, CoCl2, 17 h; hits give high values
# In short: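 qHTS titration; ME-180 HRE-bla cells; EC50 CoCl2 co-treatment, 17 h at 37 degrees Celsius; CCF4 dye, ex 405nm, em 460nm and 530nm; %Activity from ratio; AC50.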
# [14] = biological target: Cytochrome P450 2D6 (Homo sapiens) (UniProt P10635); experiment: qHTS Assay for Inhibitors and Substrates of Cytochrome P450 2D6 (AID 891; active means well fitted curve in the direction sought with a large enough effect; an effect the other way counts as inactive or inconclusive;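 further: luciferin methyl ether substrate demethylated by CYP2D6 with NADPH regeneration; on the % scale 0 is the no-effect control and ±100 the full control effect; nearly all actives have a fitted effect of over 60% in size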); conditions: recombinant CYP2D6, luciferin-ME EGE luminescence; series mostly up to 11.4 µM
# In short: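 Luminescent read-out of luciferin formed by 5 nM human CYP2D6 demethylating 30 uM Luciferin-ME EGE (Km level) over 60 min at room temperature after NADPH regeneration addition. Data normalized to full inhibition by 1.43 uM quinidine.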
# 3',5'-cyclic-AMP phosphodiesterase 4B (Homo sapiens), sequence (Q07343 whole entry, looked up): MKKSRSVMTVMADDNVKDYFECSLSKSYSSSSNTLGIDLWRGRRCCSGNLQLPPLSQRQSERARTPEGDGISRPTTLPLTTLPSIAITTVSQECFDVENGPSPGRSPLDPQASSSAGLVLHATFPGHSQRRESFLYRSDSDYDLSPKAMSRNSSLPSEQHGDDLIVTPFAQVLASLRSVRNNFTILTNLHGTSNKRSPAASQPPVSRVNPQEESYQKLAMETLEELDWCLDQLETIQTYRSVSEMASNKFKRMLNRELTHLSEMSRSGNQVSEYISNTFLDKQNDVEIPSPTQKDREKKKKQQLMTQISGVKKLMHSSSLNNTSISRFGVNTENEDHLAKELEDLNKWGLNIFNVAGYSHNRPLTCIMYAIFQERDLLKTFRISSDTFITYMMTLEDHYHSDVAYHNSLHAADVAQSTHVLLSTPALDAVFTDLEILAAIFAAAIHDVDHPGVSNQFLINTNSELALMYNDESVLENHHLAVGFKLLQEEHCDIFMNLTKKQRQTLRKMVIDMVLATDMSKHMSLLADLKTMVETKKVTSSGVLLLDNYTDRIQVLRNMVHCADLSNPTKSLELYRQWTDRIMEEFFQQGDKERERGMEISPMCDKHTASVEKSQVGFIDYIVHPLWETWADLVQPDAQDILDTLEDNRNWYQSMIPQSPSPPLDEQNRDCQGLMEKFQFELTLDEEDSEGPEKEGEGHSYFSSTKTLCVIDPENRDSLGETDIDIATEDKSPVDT
# Cytochrome P450 2C19 (Homo sapiens), sequence (P33261 whole entry, looked up): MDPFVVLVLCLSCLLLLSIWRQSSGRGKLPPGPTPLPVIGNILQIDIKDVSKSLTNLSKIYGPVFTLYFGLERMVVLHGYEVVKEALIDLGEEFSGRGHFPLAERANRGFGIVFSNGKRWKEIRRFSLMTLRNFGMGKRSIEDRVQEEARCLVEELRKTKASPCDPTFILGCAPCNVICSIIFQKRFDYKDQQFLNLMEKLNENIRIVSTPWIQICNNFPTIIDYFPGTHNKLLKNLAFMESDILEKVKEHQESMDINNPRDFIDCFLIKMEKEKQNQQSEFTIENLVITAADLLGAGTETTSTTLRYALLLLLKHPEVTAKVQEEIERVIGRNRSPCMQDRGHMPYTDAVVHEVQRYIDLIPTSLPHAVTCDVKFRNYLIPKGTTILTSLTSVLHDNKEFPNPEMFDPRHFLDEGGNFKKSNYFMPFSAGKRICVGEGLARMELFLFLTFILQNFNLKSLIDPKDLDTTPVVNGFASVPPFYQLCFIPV
# Cytochrome P450 1A2 (Homo sapiens), sequence (P05177 whole entry, looked up): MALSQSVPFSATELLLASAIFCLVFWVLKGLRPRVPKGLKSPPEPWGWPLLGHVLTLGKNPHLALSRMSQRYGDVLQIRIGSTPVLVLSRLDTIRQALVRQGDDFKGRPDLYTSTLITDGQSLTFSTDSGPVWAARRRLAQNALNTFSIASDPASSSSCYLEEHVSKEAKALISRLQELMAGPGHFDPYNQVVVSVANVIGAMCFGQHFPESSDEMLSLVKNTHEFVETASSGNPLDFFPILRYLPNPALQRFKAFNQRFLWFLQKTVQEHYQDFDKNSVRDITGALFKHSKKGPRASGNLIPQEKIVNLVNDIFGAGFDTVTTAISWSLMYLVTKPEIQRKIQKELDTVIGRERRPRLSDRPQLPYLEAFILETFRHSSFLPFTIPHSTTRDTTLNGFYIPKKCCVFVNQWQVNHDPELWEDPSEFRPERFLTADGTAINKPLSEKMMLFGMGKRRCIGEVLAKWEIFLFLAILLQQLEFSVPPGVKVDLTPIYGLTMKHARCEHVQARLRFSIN
# Glucocorticoid receptor (Homo sapiens), sequence (P04150 whole entry, looked up, the tested form may be a part): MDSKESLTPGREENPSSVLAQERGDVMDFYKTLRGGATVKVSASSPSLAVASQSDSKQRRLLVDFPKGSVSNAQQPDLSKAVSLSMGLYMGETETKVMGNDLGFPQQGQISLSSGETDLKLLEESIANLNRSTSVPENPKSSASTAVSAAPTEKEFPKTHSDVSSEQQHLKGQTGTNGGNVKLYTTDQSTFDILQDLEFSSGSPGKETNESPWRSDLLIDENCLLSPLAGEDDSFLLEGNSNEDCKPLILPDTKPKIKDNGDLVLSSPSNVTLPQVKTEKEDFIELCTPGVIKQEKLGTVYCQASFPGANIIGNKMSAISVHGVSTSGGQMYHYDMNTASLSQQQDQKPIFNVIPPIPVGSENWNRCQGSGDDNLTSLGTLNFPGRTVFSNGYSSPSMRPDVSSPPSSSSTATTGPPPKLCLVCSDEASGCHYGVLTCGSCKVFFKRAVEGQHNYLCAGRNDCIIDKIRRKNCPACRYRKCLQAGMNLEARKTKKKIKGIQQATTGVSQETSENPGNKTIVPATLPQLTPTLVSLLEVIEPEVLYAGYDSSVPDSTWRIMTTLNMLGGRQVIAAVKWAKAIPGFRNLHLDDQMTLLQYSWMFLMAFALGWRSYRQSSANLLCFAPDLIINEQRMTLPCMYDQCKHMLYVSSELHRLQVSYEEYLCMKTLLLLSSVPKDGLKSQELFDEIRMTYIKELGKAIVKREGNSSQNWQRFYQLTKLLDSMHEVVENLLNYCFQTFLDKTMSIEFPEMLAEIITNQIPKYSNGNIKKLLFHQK
# Lysosomal acid glucosylceramidase (Homo sapiens), sequence (P04062 whole entry, looked up): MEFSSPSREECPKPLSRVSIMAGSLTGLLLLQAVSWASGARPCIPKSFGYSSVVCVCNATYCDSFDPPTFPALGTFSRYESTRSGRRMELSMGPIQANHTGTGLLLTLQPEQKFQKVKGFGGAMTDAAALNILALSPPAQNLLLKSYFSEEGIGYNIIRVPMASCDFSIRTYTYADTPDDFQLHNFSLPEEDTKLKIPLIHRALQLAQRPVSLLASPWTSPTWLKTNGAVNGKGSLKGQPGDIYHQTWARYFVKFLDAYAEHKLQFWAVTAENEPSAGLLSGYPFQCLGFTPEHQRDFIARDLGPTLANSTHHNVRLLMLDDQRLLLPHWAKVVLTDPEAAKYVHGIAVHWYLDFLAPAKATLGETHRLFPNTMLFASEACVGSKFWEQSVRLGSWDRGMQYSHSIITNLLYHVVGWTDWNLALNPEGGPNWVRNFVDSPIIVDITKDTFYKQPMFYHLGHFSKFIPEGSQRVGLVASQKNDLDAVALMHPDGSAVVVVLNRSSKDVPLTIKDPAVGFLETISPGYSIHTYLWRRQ
# Cytochrome P450 3A4 (Homo sapiens), sequence (P08684 whole entry, looked up): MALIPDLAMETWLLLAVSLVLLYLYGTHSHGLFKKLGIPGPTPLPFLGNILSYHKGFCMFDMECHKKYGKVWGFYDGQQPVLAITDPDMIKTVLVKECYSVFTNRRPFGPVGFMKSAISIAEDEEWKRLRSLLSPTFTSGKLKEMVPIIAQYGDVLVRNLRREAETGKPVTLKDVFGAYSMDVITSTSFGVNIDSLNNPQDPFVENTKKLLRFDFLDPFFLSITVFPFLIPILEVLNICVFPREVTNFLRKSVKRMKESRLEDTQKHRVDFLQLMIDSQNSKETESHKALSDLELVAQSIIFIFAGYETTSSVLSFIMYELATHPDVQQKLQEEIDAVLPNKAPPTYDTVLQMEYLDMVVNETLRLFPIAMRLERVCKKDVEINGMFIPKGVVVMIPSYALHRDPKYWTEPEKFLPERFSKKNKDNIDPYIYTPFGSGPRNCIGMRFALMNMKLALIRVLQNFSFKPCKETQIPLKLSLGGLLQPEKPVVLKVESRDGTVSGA
# Cytochrome P450 2D6 (Homo sapiens), sequence (P10635 whole entry, looked up): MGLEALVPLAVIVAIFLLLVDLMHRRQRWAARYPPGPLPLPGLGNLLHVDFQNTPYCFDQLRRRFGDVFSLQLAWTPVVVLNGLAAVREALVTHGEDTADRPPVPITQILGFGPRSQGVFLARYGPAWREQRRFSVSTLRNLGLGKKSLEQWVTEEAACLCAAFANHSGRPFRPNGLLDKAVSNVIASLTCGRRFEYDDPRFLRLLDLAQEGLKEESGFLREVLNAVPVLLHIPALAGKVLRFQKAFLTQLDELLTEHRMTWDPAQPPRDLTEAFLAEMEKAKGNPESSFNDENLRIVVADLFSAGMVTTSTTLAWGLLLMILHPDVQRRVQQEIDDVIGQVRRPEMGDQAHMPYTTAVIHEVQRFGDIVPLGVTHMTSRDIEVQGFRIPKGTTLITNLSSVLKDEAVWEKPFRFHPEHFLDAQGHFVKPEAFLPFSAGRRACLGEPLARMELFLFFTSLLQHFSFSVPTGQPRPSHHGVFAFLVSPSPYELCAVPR
Compound,Potency [1] [µM],"activity change, negative = inhibition [2] [%]",Potency [3],"activity change, negative = inhibition [4] [%]","activity, negative = inhibition [5] [%]",Potency [6] [µM],Potency [7] [µM],"activity change, negative = inhibition [8]",outcome [9],"activity change, negative = inhibition [10]",Potency [11],Potency [12],activation [13] [%],Potency [14],"activity change, negative = inhibition [3]","activity change, positive = activation [11]"
NCCCN1CCN(c2ccccc2)CC1,> 11.4,2.17,inactive,-2.83,5.73,> 46,> 9.22,-2.39% [at 11.4 µM],inactive,–,–,–,–,–,–,–
C[C@@H](Cc1ccc(Cl)cc1Cl)NO,> 11.4,3.86,0.251 µM (active),-11.6,-0.402,> 46,> 9.22,2.58% [at 11.4 µM],inactive,–,–,–,–,–,–,–
CC(=O)O[C@H]1CC[C@@]2(C)[C@@H](CC[C@H]3[C@H]2CC(=O)[C@]2(C)[C@@H]3C[C@@H](N3CC3)[C@H]2C(C)=O)C1,> 11.4,4.13,0.0398 µM (active),13.1,5.02,> 46,> 9.22,-0.773% [at 11.4 µM],inactive,71.6% [at 11.4 µM],3.98 µM (active),inactive,5.69,–,–,–
C[C@H](Br)CN(C[C@H](C)Br)c1ccc2c(c1)Cc1ccccc1-2,> 11.4,-9.29,3.16 µM (active),8.25,-7.03,> 46,> 9.22,-8.45% [at 11.4 µM],inactive,–,–,2.51 µM (active),–,inactive,–,–
CC(=O)OC1=CC2=CC[C@H]3[C@H]4CCC(=O)[C@@]4(C)CC(=O)[C@]3(S)[C@]2(C)CC1,> 11.4,-0.915,–,2.48,-7.63,> 46,> 9.22,-3.16% [at 11.4 µM],inactive,–,–,–,-4.78,–,-9.4% [at 2.29 µM],–
O=[As](O)(O)c1ccc2nc3cc([As](=O)(O)O)ccc3nc2c1,> 11.4,0.372,inactive,20.7,-4.42,> 46,> 9.22,-2.18% [at 11.4 µM],inactive,–,–,inactive,–,–,–,–
CC(C)c1ccc(C(O)(C(=O)O)c2ccc(C(C)C)cc2)cc1,> 11.4,2.63,inactive,-9.63,4.5,> 46,> 9.22,5.33% [at 11.4 µM],inactive,–,–,–,–,inactive,–,–
Cc1nc2ccccc2cc1C[N+]12CN3CN(CN(C3)C1)C2,> 11.4,-8.29,0.631 µM (active),6.19,6.99,> 46,> 9.22,0.875% [at 11.4 µM],inactive,–,–,–,9.32,–,–,–
Nc1nc(N)c(N=Nc2ccc([As](=O)(O)O)cc2)c(=O)[nH]1,> 11.4,6.48,–,5.43,0.893,> 46,> 9.22,5.04% [at 11.4 µM],inactive,–,–,–,–,–,-14.9% [at 2.29 µM],–
COc1ccc(C(=O)O[C@H]2CC[C@@]3(C)[C@H]4CC[C@H]5[C@]3(C[C@]3(O)[C@H]6CN7C[C@H](C)CC[C@H]7[C@](C)(O)[C@]6(O)[C@H](O)C[C@]53O)O[C@]24O)cc1OC,> 11.4,1.14,–,-1.26,-2.58,> 46,> 9.22,-0.646% [at 11.4 µM],inactive,–,–,inactive,–,–,-20.9% [at 2.29 µM],–
O=C(C[C@H](c1ccccc1)c1c(O)c2ccccc2oc1=O)c1ccccc1,> 11.4,2.29,–,11.4,-9.56,> 46,> 9.22,-4.41% [at 11.4 µM],inactive,–,–,–,–,–,-12.6% [at 2.29 µM],-30.1% [at 11.4 µM]
C[C@H](Br)C(=O)N[C@H](CO)C(=O)O,> 11.4,-6.82,inactive,5.22,-2.06,> 46,> 9.22,0.572% [at 11.4 µM],inactive,–,–,–,–,–,–,–
